VDR inh – blocks the human vitamin D receptor; P11473; Potency, µM, hits mostly inhibitors; hit rate 0.93% among 400,000; VDR-SRC2-3 peptide fluorescence polarization, 2 h
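Fluorescence polarization assay of small-molecule disruption of VDR binding to coregulator peptide SRC2-3. Compounds and controls pin-transferred, then read after 2 h incubation at ambient room temperature.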
PLK1 PBD inh – PLK1 (human) polo-box domain binding inhibition; P53350; Plk1 PBD binding of FITC phosphopeptide, fluorescence polarization; Potency, µM, most hits filed as inhibitors; hit rate 2.8% among 360,000; AID 720504; note: series mostly up to about 57 µM; nearly all actives have a fitted effect of over 65% in size
Vif-A3G inh – blocks the Vif interaction with human APOBEC3G. Q9HC16. HeLa A3G-eYFP + Vif (tagged APOBEC3G with the HIV-1 protein that degrades it), YFP fluorescence, overnight. Potency, µM (doses to about 46.1 µM), actives largely listed as inhibitors. hit rate 0.076% among 410,000; note: nearly all actives have a fitted effect of over 60% in size
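HeLa cells stably expressing Vif and C-terminally eYFP-tagged A3G, seeded overnight at 37 deg C, then exposed to compound by pintool overnight at 37 deg C. Rise in yellow fluorescence (Ex 488/Em 500-530, Acumen) marks blocked Vif-driven A3G degradation.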
Vif-A3F inh – Vif-A3F binding inhibition | Potency, µM (doses to about 46.1 µM) | HeLa A3F-eYFP + Vif (tagged APOBEC3F with the HIV-1 protein that degrades it), YFP fluorescence increase | hit rate 0.2% among 390,000; note: nearly all actives have a fitted effect of over 65% in size
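Fluorescence increase (Ex 488/Em 500-530) after overnight compound treatment at 37 deg C flags inhibition of Vif-driven A3F-eYFP loss in stable HeLa A3F-eYFP/Vif cells seeded overnight beforehand.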
TSHR antag – antagonists of human thyroid stimulating hormone receptor | TSHR-expressing cells, TSH-stimulated cAMP HTRF, 2 h; stronger effect = lower value | activity change, negative = inhibition, % at 11.5 µM | hit rate 0.2% among 330,000;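 active = activity change below a set negative limit, meaning inhibition stronger than a set level, cut at about -70% in these data; inconclusive = activity change between two set negative limits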
Target sequence (P16473 whole entry, looked up): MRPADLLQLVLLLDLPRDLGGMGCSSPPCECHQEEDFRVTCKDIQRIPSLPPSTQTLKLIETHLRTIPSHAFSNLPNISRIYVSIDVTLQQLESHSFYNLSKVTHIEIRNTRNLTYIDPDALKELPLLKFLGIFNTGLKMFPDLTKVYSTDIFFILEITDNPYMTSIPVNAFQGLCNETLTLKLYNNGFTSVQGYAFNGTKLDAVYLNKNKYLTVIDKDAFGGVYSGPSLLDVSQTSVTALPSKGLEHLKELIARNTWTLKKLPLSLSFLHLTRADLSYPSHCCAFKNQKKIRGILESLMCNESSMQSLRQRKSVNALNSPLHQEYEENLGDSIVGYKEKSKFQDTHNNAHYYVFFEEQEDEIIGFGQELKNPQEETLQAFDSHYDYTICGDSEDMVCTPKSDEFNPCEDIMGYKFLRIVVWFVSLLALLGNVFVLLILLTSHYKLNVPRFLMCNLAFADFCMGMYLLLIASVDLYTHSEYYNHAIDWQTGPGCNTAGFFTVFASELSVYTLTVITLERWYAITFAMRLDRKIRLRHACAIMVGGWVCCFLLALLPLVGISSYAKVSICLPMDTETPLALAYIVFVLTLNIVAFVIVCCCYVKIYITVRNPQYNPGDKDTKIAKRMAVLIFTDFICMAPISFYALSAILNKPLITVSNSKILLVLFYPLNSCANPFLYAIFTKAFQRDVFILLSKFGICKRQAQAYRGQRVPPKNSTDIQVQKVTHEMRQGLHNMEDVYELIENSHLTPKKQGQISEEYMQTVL
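Antagonism was scored as loss of TSH-driven cAMP in TSHR cells, stimulated with 4nM TSH (EC80) for 2 hours at 37 deg C and detected by homogeneous HTRF competition immunoassay.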
Hits are given with their value; . = inactive; ? = inconclusive; / = not tested or not shown; ! = a repeat was not active. The list is not random: actives were taken first. Their share in the collection is about 3.1%. Unless noted, calls come from the whole dose curve; as a rule, active = well fitted curve in the direction sought with a large enough effect; inconclusive = small, poorly fitted or top-dose-only effect, or another doubt; inactive = no such curve, though single readings can be large; an effect the other way counts as inactive or inconclusive.

SMILES	VDR inh	PLK1 PBD inh	Vif-A3G inh	Vif-A3F inh	TSHR antag
COc1ccc(C(CCN2CCOCC2)c2c(O)cc(OC)cc2OC)cc1 (stereo not given)	.	.	.	.	.
O=C(C[N+]1(CCO)CCOCC1)c1cccs1	/	/	.	/	/
COC(=O)c1ccc(C(=O)OC)c(NC(=O)CSc2cccc[n+]2[O-])c1	.	24µM	.	.	.
C=CCCCCCCCCCCCc1ccco1	25µM	/	/	/	/
CC1CC(C)CN(C(=O)Cn2ncc3c([nH]c4ccccc43)c2=O)C1 (stereo not given)	.	24µM	.	.	.
Cc1ccc(C2CC(=O)Oc3cc(C)c(Cl)cc32)cc1 (stereo not given)	.	/	/	/	/
CNc1ccc(C=C2C=CC=C2)cc1	/	/	.	/	/
Cc1ccc(Cl)c2c1N[C@@H](c1ccc(C(=O)O)cc1)[C@H]1CC=C[C@@H]21	.	/	.	.	/
CC(=O)c1cnc2nc(SCc3ccc(C)cc3)nn2c1C	?	24µM	.	.	.
Cn1c(Cn2c(=O)sc3ccccc32)nnc1SCC(=O)NC1CCCC1	.	24µM	.	.	.
CCN1C(=O)c2cccc3c(N)ccc(c23)C1=O	.	3µM	?	?	.
CCOC(=O)C1CCCN(C(=O)CCNS(=O)(=O)c2ccc3c(c2)CCC(=O)N3)C1 (stereo not given)	?	16.8µM	.	.	.
Cc1cccc(-c2nsc(SCC(=O)c3ccc(Cl)cc3)n2)c1	.	16.8µM	.	.	.
N#C/C(C(=O)Nc1ccc(Cl)cc1)=C(/S)Nc1ccccc1	?	3.4µM	.	.	.
COc1ccc(-c2cc(C(F)(F)F)nc(S(=O)(=O)CCCC(=O)Nc3cccc(O)c3)n2)cc1OC	?	.	?	.	.
Cc1cc(/C=C\c2ccc3cc(N(C)C)ccc3[n+]2C)c(C)n1-c1ccccc1	/	?	7.1µM	3.2µM	.
C1=Nc2ccccc2/C1=C/c1ccccc1	/	/	.	/	/
COc1ccc(-c2c(C3C4C=CCC(C)C4C(=O)N3Cc3ccccc3)ccc3ccccc23)cc1 (stereo not given)	.	/	.	/	/
COc1ccc(-n2c(SCC(=O)NCc3ccc(C)cc3)nc3n[nH]c(C)c3c2=N)cc1	.	/	.	.	/
CCCCOc1ccc(/C=N/Nc2cc(N3CCOCC3)nc(C)n2)cc1	.	.	.	.	-118
CC[C@H](C)/C=C/C1=CC2=C(Cl)C(=O)[C@@]3(C)OC(=O)C(C(=O)[C@H](C)[C@@H](C)O)=C3C2=CO1	?	6µM	.	?	/
O=C(Nc1nc(-c2ccccc2Cl)cs1)c1cccnc1	.	.	.	.	.
COc1ccc(OC)c(/C=C2\N=C(c3ccccc3)OC2=O)c1	.	11.9µM	.	.	.
O=[N+]([O-])c1ccccc1COc1ccc(Cl)c2cccnc12	.	23.8µM	.	.	.
CC(=O)OCC1=C(C(=O)O)N2C(=O)C(NC(=O)COc3ccc(F)cc3)C2SC1 (stereo not given)	.	?	.	.	.
SMILES	VDR inh	PLK1 PBD inh	Vif-A3G inh	Vif-A3F inh	TSHR antag
Cc1cc(C)n(CCc2nc(-c3ccc(-c4ccccc4)cc3)cs2)n1	.	.	.	.	.
Nc1c(N=Nc2ccc(-c3ccc(N=Nc4cc(S(=O)(=O)O)c5ccccc5c4N)cc3)cc2)cc(S(=O)(=O)O)c2ccccc12	28µM	/	/	/	/
O=[N+]([O-])c1ccc(C(=S)N2CCN(c3ccc(F)cc3)CC2)cc1	79µM	15µM	.	.	.
O=C1CCCC1C(O)c1ccc2ccccc2c1 (stereo not given)	.	/	/	/	/
COc1cccc(CS(=O)(=O)c2nnnn2CC(C)C)c1	.	/	/	/	/
CCOc1ccc(OCc2ccc(C(=O)O)o2)cc1	.	.	.	.	.
O=C1CNC(=O)/C1=C\c1ccc(O)cc1	.	.	.	.	.
CCOc1ccc(OCC)c(NC(=O)C2CCN(S(=O)(=O)c3ccc4c(c3)CC(C)N4C(C)=O)CC2)c1 (stereo not given)	.	30µM	.	.	.
C[C@@H]1C(=O)O[C@H]2[C@H](O)[C@@]34[C@H]5CC(C(C)(C)C)[C@]36[C@H](OC(=O)[C@H]6O)O[C@]4(C(=O)O5)[C@@]12O (stereo not given in full)	.	/	/	/	/
C=CCNC(=O)c1ccc(NC(=O)C2=CSCCO2)cc1	.	.	.	.	-135.5
COC(=O)C(C(C)C)N1CC(=O)c2ccccc2S1(=O)=O (stereo not given)	.	/	.	/	/
CCCCCC(=O)/C=C/C=C\C/C=C\C/C=C\CCCC(=O)O	.	/	/	/	/
COc1ccc(NCc2cc3cc4c(cc3n(CC(=O)Nc3cc(C)ccc3C)c2=O)OCCO4)cc1	.	/	?	13µM	/
COc1ccc2[nH]c(C)c(CN3CCCCC3)c(=O)c2c1	.	.	.	.	.
CC(/C=N/NC(=O)c1ccco1)=C\c1ccccc1	.	.	.	.	.
Cc1ccc(NC(=O)c2ccc(-n3nncc3-c3ccccc3)cc2)cc1	.	/	.	/	/
CCCCN(CCCC)C(=O)c1cc(Cl)ccc1[N+](=O)[O-]	.	.	.	.	.
Cc1cc(OCc2nc3ccccc3s2)ccc1N	?	11µM	.	.	.
COc1ccc2c(CCNC(=O)c3ccco3)c[nH]c2c1	.	.	.	.	.
O=C(/C(=N/N=C/c1ccc(O)c(O)c1O)c1ccccc1)c1ccccc1	.	7.5µM	?	?	.
CC(=O)OCC1=C(C(=O)O)N2C(=O)C(NC(=O)c3ccc(COc4c(C)cccc4Cl)o3)C2SC1 (stereo not given)	16µM	.	.	.	.
Cc1ccc(N2C(N)=C(C#N)C(c3cccs3)C3=C2CC(C)(C)CC3=O)cc1 (stereo not given)	.	.	.	.	.
O=c1[nH]c(SCc2c(F)cccc2Cl)nc2c1CCCC2	.	/	/	/	/
CC(=O)NCCC(=O)N(C)CC1CCN(CCc2cccc(C(F)(F)F)c2)CC1	?	21µM	.	.	.
COc1cc(N(C)C)c(OC)cc1C=C1C=CC=C1	/	/	.	/	/
SMILES	VDR inh	PLK1 PBD inh	Vif-A3G inh	Vif-A3F inh	TSHR antag
COc1ccccc1CNC(=O)c1cccc(-c2ccccc2OC)n1	.	/	/	/	/
C=CCOc1c(Cl)cc(CNCCCN2CCOCC2)cc1OC	?	21µM	.	.	.
CCOC(=O)c1sc(NC(=O)C2c3ccccc3Oc3ccccc32)c(C#N)c1C	79.4µM	/	.	.	/
Cc1cccc(NC(=O)CC2SC(=O)N(c3ccccc3)C2=O)c1 (stereo not given)	?	15µM	.	.	.
O=C(/C=C/c1ccc(O)cc1)c1ccc(O)cc1O	79µM!	.	.	.	.
CC[C@H](C)[C@H](NC(=O)[C@H](CC(=O)O)NC(=O)[C@H](CC(C)C)NC(=O)[C@H](Cc1cnc[nH]1)NC(=O)[C@H](C)NC(=O)[C@H](Cc1ccccc1)NC(=O)[C@H](Cc1ccc(O)cc1)NC(=O)[C@@H](NC(=O)[C@H](C)NC(=O)[C@H](CCC(=O)O)NC(=O)[C@H](CCC(=O)O)NC(=O)[C@H](CC(=O)O)NC(=O)CCC(=O)O)C(C)C)C(=O)N[C@H](C(=O)N[C@@H](Cc1c[nH]c2ccccc12)C(=O)O)[C@@H](C)CC	.	/	/	/	/
Cc1sc(NC(=S)NC(=O)c2ccccc2)c(C#N)c1C	.	12µM	.	.	/
COc1ccc(CN(C(=O)Nc2cc(C)ccc2C)C2CCN(C(C)=O)CC2)cc1	.	/	.	.	/
c1ccc(Nc2ccccn2)cc1	?	24µM	.	.	.
COc1ccc(C2c3sc(=O)[nH]c3SC3C4CCC(C4)C23)cc1OC (stereo not given)	.	?	.	.	.
CCc1cc2c(SCC#N)ncnc2s1	.	27µM	.	.	.
Cc1ccc([N+](=O)[O-])cc1S(=O)(=O)N1CCNCC1	.	15µM	.	.	.
Nc1cc(-c2ccncc2)c[nH]c1=O	20µM	30µM	.	.	.
CCOc1ccccc1NC(=S)Nn1cnnc1	39.8µM	2.38µM	.	.	.
CN(C)c1ccc(/C=C2\Cc3ccccc3C2=O)cc1	/	/	3.2µM	/	/
